Compounds with a hit are over-represented: about 21% of the library has one in this group of screens.
IL-1B inflam inh: qHTS for Inhibitors of Inflammasome Signaling: IL-1-beta AlphaLISA Primary Screen; activity change, % at 57.5 µM; AID 743279, 2014; hit rate 4.7% among 360,000; THP-1 LPS/ATP IL-1B secretion, AlphaLISA, 16 h; stronger effect = lower value; in the data active = activity change below about -50%; inconclusive = mostly about -30% to -49%
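Secreted IL-1B measured by AlphaLISA bead assay after 16 h compound exposure of THP-1 cells; compounds (final up to 57.5 uM) added 1 h before LPS (250 ng/mL) and ATP (1.25 mM) stimulation; lower signal means less secretion.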
DT40 TDP1 CPT: qHTS for Inhibitors of human tyrosyl-DNA phosphodiesterase 1 (TDP1): qHTS in cells in presence of CPT; chicken DT40 Tdp1-/-;hTDP1 cells + 20 nM CPT, ATP luminescence, 48 h; Potency, µM (highest dose often 46.2 µM), without a hit: top-dose activity change, negative = growth inhibition, actives largely listed as inhibitors; hit rate 12% among 420,000; AID 686979, 2013; note: potency is the fitted concentration of half-maximal effect; nearly all actives have a fitted effect of over 55% in size
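Cell growth measured by CellTiter-Glo luminescence after a minimum 48 h, 37 C compound exposure with 20 nM CPT in Tdp1-knockout DT40 cells stably expressing hTDP1, seeded 400/well; qHTS titration format.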
VP16 counter: VP16 counterscreen qHTS for inhibitors of ROR gamma transcriptional activity | hit rate 3.5% among 310,000 | Potency, µM (top dose mostly 53.6 µM), without a hit: at the top dose activity, negative = inhibition, usual class: inhibitors | Drosophila S2 Gal4-VP16 UAS-luciferase, luminescence, 20 h;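 note: Gal4-VP16 expression switched on by copper sulfate through the metallothionein promoter; potency is the fitted concentration of half-maximal effect; nearly all actives have a fitted effect of over 50% in size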
RORg inh: qHTS for inhibitors of ROR gamma transcriptional activity. Nuclear receptor ROR-gamma (Mus musculus), P51450. Potency, µM (doses to about 53.6 µM), inactives show top-dose activity change, negative = inhibition, actives largely listed as inhibitors. Drosophila S2 Gal4-RORgamma UAS-luciferase reporter, 20 h. hit rate 5.4% among 310,000; note: potency is the fitted concentration of half-maximal effect; nearly all actives have a fitted effect of over 60% in size
Target sequence (P51450 whole entry, looked up, the tested form may be a part): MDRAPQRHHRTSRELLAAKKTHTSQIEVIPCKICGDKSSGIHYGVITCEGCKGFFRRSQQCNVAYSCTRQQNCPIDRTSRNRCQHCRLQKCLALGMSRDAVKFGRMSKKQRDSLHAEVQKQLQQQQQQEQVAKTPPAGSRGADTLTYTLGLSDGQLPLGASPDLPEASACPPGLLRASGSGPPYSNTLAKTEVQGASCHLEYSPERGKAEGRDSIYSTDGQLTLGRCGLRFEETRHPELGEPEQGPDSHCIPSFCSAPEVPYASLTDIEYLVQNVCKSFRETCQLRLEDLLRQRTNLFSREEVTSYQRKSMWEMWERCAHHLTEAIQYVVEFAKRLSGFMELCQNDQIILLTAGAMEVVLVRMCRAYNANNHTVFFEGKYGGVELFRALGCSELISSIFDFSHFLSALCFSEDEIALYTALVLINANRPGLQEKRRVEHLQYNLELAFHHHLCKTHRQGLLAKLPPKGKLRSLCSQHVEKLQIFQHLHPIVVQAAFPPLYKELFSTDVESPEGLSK
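A Gal4/UAS one-hybrid system in insect cells: metallothionein-promoter Gal4–ROR gamma fusion plus Photinus luciferase reporter. Copper sulfate 700 uM final, 20 hr ambient incubation, luminescent detection after 10 min with reagent.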
ELG1 DNA repair: qHTS screen for small molecules that inhibit ELG1-dependent DNA repair in human embryonic kidney (HEK293T) cells expressing luciferase-tagged ELG1; Potency, µM (titrated, usually from 46.1 µM), inactives show at the highest dose activity change, negative = inhibition, usual class: inhibitors; AID 504467, 2011; hit rate 2.3% among 330,000; HEK293T ELG1-luciferase reporter, luminescence, 16 h; DNA damage induced by 5-fluorouridine; note: potency is the fitted concentration of half-maximal effect; nearly all actives have a fitted effect of over 55% in size
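Step one: seed 2,000 cells per well. Step two: pin-transfer compound or DMSO alongside 5-fluorouridine. Step three: incubate 16 hr, 37 °C, 5% CO2. Step four: add ONE-Glo, wait 30 min, read luminescence.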
TDP1 cell noCPT: qHTS for Inhibitors of human tyrosyl-DNA phosphodiesterase 1 (TDP1): qHTS in cells in absence of CPT | DT40 Tdp1-/- hTDP1 cells, no CPT, ATP luminescence, 48 h | Potency, µM (series often up to 46.2 µM), inactives show top-dose activity change, negative = growth inhibition, actives largely listed as inhibitors | hit rate 15% among 420,000 | AID 686978, 2013; note: potency is the fitted concentration of half-maximal effect; nearly all actives have a fitted effect of over 55% in size
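A cellular qHTS used chicken DT40 cells lacking endogenous Tdp1 but carrying stably transfected human TDP1. Compounds were applied without camptothecin, and cell growth kinetics were judged by ATP-dependent luminescence after ≥48 hr.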
Starred values were filed as active, the others as inactive; ? = inconclusive; / = not tested or not shown; [ ] = remark or other dose. Unless noted, calls come from the whole dose curve; as a rule, active = well fitted curve in the direction sought with a large enough effect; inconclusive = small, poorly fitted or top-dose-only effect, or another doubt; inactive = no such curve, though single readings can be large; an effect the other way counts as inactive or inconclusive. % is set by controls: 0 for no effect and ±100 for the full control effect.

SMILES	IL-1B inflam inh	DT40 TDP1 CPT	VP16 counter	RORg inh	ELG1 DNA repair	TDP1 cell noCPT
O=S(=O)(Nc1cnc2ccccc2c1)N1CCCCCC1	23	21µM*	-7%	?	/	13µM*
O[C@H]1C[C@H](c2ccc(Cl)cc2)N(CC2CCCCC2)C[C@@H]1n1cc(C2CC2)nn1	?	5.8µM*	/	/	/	6.5µM*
Cc1cccc(-c2cccc(NC(=O)C3CCCN(C(=O)c4csc(C)n4)C3)c2)c1 (stereo not drawn)	?	1.5µM*	-2%	?	?	1.3µM*
CC(C)C[C@H](NC(=O)N1CCn2c1nc1ccccc12)C(=O)N1CCCCC1	-5	?	-3%	-19%	-6%	21µM*
C/C(=C\C(=S)Nc1ccccc1)Nc1ccc2ccccc2c1	10	18µM*	3.5µM*	5.6µM*	?	?
C[C@@H]1CN([C@H](C)CO)C(=O)CCCn2nncc2CO[C@@H]1CN(C)S(=O)(=O)c1cccc(F)c1	-9	-12%	/	/	/	-6%
CCn1nc(C)cc1C(=O)N1CCC2(CC1)c1ccccc1[C@@H](NC(=O)c1cccnc1)[C@@H]2O	/	0%[9.04 µM]	/	/	/	-8%
Cc1ccc(-n2[nH]c(C)c(C=Nc3ccc(S(=O)(=O)Nc4nc(C)cc(C)n4)cc3)c2=O)c(C)c1	-2	?	8%	14%	15%	-9%
Cc1cc(C(=O)CSc2nc3ccccc3c(=O)[nH]2)c(C)n1C	-17	?	17%	25%	?	6.5µM*
O=C(O)CSC1CC(=O)N(c2cccc(Cl)c2)C1=O (stereo not drawn)	-2	-3%	9%	-2%	1%	?
COc1cccc(C(NC(C)=O)c2nc(-c3cccc(C(C)C)c3)cs2)c1 (stereo not drawn)	-8	?	/	/	/	?
CC(C)N(C(=O)[C@H]1CC(CC(=O)NC(C)(C)C)C(=O)N2CCc3c([nH]c4ccccc34)[C@]12C)C(C)C (stereo partly drawn)	-16	?	/	/	-3%	?
O=C(Nc1cccc(-c2nnc(-c3ccccc3)o2)c1)c1ccc(Br)o1	-24	18µM*	0%	?	?	?
CC12CCC=CC1C(c1ccc(C(F)(F)F)cc1)N(Cc1ccccc1)C2=O (stereo not drawn)	/	/	2%	?	/	/
CC[C@@H](C)[C@H](N)C(=O)NC[C@H]1O[C@@H](n2cnc3c(N)ncnc32)[C@H](O)[C@@H]1O	36	15%	/	/	30%	-7%
C/C(=N\Nc1nc2ccccc2s1)c1cccs1	-83*	?	3.5µM*	0.71µM*	?	?
CCCCCCC(C)NC(=S)Nc1cc(S(=O)(=O)N(C)C)ccc1C (stereo not drawn)	-2	?	?	13µM*	-22%	23µM*
Cc1ccc(NC(=O)CN2C(=O)C(c3ccccc3)=NC2(C)C)cc1C	/	11%	/	/	/	-6%
Cc1ccc(N(CC(=O)NCCSc2nc3ccccc3s2)S(=O)(=O)c2ccccc2)c(C)c1	-9	?	-14%	29%	?	26µM*
N=c1c2c(-c3ccccc3)c(-c3ccccc3)oc2ncn1CCCN1CCOCC1	?	21µM*	?	?	-7%	18µM*
CCc1ccc(CN(Cc2cccnc2)C(=O)/C=C/c2ccc(OC)cc2)cc1	0	-55%	6%	24%	?	15µM*
